Assay results reported in the supplement of paper PMC10849652.
Of roughly 7,900 targets only a part is listed; those with a hit were picked by preference. About 0.6% of all pairs of compound and target were hits. Values without a mark were called inactive.

Assays:
Experiment in all cases: log2 fold change, soluble protein after heating vs DMSO (PISA); higher = thermal stabilisation; K562 cells, 10 uM, 30 min; active = over 0.2 and 3.5 SD of the protein, either way, in both replicates (recomputed)
[1] = compound: CC[C@@H]1C(=O)N(C)c2cnc(Nc3ccc(C(=O)NC4CCN(C)CC4)cc3OC)nc2N1C1CCCC1
Method in brief: (§1)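 K562 cells at 2×10^6 cells/mL were given 10 μM compound for 30 min. Aliquots then went through 3 min of heating across 48°C-58°C, were pooled, and were extracted in PBS with 0.5% NP-40 at 4°C, and the supernatant after 21,000xg for 90 min was quantified by TMTpro 16plex LC-MS/MS with channel sums equalised. Thermal stability relative to control samples, from duplicates, is given as log2 fold change.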

volasertib = compound: CC[C@@H]1C(=O)N(C)c2cnc(Nc3ccc(C(=O)N[C@H]4CC[C@H](N5CCN(CC6CC6)CC5)CC4)cc3OC)nc2N1C(C)C [volasertib]
Method in brief: as §1

[2] = compound: CC[C@H](C)N1C=C(C2=C(C=C(C=C21)C3=CN=C(C=C3)N4CCNCC4)C(=O)NCC5=C(C=C(NC5=O)C)C)C
Method in brief: as §1

epoxomicin = compound: CC[C@H](C)[C@@H](C(=O)N[C@@H]([C@@H](C)O)C(=O)N[C@@H](CC(C)C)C(=O)[C@]1(CO1)C)NC(=O)[C@H]([C@@H](C)CC)N(C)C(=O)C [epoxomicin]
Method in brief: as §1

[3] = compound: CCn1c(C(=O)N(C2CC2)C2CC2)cc2c3c(ncn3C)c(Nc3cc(C)n(C)n3)nc21
Method in brief: as §1

[4] = compound: CCn1cc(-c2ccnc3[nH]c(-c4cccc(CN(C)C)c4)cc23)c(-c2ccc(NC(=O)N(C)C)cc2)n1
Method in brief: as §1

[5] = compound: CN(C)CC(=O)Nc1ccc2[nH]c(=O)c3ccccc3c2c1
Method in brief: as §1

rosiglitazone = compound: CN(CCOC1=CC=C(C=C1)C[C@H]2C(=O)NC(=O)S2)C3=CC=CC=N3 (racemic) [rosiglitazone]
Method in brief: as §1

[6] = compound: CN1C2=C(C3=C1C(=O)N(N=C3)CC4=CC(=CC=C4)N)SC(=C2)S(=O)C
Method in brief: as §1

[7] = compound: CN1CCC(CNc2ccc3ncc(-c4cccc(OC(F)(F)F)c4)n3n2)CC1
Method in brief: as §1

UniProt Q8N6S5, sequence (Q8N6S5 whole entry, looked up): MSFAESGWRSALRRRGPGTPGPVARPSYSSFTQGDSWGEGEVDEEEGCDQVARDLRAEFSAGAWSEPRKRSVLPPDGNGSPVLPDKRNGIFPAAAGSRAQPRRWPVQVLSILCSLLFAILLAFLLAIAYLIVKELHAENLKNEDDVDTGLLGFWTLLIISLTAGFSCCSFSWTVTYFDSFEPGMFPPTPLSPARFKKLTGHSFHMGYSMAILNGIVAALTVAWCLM
UniProt Q10589, sequence (Q10589 whole entry, looked up): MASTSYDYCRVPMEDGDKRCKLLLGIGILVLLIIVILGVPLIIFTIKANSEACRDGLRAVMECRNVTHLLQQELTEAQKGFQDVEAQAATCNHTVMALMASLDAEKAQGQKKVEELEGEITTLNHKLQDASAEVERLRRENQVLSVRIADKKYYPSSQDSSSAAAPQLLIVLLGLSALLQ
UniProt Q9P287, sequence (Q9P287 whole entry, looked up): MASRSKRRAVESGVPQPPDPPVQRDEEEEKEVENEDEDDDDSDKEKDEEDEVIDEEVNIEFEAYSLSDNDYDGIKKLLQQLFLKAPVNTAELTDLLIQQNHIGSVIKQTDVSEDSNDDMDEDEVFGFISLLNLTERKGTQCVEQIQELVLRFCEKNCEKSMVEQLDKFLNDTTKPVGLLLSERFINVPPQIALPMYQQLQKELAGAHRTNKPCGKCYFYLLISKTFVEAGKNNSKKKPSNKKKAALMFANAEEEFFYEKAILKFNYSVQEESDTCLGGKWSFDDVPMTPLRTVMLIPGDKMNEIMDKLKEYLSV
UniProt Q99798, sequence (Q99798 whole entry, looked up): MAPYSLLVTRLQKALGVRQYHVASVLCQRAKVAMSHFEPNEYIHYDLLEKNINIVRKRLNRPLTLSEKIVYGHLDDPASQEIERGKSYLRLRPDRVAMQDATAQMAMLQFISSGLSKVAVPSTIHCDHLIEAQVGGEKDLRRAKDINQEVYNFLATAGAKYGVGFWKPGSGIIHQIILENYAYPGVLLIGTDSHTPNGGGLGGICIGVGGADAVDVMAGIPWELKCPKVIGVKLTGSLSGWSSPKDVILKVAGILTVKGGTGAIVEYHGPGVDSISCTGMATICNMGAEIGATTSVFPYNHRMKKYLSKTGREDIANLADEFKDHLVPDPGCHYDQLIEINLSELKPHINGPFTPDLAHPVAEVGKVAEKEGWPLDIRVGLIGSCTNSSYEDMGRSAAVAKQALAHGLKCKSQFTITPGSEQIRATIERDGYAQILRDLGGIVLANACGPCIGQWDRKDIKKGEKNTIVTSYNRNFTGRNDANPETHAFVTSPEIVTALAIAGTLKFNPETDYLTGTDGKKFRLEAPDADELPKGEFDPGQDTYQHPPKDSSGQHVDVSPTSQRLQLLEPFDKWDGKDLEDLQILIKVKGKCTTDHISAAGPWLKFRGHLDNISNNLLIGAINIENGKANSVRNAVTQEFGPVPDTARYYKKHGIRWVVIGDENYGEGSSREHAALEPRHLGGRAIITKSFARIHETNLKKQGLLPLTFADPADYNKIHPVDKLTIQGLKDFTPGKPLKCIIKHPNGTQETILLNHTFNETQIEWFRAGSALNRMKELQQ
UniProt P11310, sequence (P11310 whole entry, looked up): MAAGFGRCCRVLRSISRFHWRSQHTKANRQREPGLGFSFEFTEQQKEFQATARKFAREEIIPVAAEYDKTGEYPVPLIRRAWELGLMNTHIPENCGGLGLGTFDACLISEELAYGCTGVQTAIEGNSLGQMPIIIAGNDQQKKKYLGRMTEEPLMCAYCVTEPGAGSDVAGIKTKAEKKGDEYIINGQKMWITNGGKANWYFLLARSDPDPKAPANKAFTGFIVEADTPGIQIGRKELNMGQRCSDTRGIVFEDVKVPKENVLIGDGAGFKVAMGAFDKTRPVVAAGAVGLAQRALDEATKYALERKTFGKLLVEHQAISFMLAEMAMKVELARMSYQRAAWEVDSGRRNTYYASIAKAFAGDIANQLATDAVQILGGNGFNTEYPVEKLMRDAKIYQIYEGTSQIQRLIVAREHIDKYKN
UniProt Q9NSY1, sequence (Q9NSY1 whole entry, looked up): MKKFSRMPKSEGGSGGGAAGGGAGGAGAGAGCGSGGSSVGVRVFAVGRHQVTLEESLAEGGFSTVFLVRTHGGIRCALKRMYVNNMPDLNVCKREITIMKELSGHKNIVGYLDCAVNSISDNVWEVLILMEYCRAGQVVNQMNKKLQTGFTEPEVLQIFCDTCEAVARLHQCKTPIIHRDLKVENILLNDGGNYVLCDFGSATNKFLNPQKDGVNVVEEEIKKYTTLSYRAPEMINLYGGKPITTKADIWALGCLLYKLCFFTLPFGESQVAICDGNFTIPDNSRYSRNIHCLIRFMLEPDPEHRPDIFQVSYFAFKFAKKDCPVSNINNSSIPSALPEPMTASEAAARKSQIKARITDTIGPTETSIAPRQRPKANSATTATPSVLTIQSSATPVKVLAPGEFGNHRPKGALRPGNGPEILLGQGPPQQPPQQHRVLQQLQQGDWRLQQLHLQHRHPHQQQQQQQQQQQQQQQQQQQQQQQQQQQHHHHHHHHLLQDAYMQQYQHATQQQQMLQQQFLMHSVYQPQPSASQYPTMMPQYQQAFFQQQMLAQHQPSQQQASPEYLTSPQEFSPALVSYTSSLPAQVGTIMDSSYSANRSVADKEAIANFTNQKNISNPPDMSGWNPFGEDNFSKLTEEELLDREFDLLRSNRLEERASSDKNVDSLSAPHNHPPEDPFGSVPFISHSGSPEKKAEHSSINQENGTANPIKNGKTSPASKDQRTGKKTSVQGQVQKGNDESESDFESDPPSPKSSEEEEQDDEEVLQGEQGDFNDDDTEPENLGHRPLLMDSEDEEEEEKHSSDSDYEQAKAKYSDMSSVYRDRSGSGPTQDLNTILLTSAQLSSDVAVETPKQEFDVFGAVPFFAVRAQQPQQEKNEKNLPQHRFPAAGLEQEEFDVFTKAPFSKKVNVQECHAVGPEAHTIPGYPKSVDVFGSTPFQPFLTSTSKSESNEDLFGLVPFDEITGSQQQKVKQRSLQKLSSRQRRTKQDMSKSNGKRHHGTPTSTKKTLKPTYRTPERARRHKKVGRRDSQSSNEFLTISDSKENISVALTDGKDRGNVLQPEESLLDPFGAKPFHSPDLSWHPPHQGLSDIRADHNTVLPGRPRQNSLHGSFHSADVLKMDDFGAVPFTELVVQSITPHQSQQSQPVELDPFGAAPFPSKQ
UniProt O00116, sequence (O00116 whole entry, looked up): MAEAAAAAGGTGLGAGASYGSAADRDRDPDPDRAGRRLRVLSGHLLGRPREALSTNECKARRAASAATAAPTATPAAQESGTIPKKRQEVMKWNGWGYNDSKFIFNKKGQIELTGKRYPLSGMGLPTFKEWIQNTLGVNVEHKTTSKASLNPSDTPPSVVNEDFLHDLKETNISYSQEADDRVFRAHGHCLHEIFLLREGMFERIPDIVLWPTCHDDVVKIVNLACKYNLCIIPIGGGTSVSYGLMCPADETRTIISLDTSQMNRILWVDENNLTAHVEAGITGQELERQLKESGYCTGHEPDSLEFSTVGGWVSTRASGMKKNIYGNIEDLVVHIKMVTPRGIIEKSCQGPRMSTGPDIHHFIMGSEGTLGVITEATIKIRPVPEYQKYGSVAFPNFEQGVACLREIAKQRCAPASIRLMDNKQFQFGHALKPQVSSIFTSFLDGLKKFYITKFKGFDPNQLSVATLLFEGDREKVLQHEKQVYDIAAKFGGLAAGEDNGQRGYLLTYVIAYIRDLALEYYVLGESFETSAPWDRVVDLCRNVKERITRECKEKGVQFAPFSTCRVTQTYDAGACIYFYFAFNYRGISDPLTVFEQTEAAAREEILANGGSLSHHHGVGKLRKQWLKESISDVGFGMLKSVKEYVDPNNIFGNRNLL
UniProt P24666, sequence (P24666 whole entry, looked up): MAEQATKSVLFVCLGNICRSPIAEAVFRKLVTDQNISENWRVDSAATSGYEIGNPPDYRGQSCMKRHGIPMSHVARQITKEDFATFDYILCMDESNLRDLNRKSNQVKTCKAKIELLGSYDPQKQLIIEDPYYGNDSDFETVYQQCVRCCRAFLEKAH
UniProt O00170, sequence (O00170 whole entry, looked up): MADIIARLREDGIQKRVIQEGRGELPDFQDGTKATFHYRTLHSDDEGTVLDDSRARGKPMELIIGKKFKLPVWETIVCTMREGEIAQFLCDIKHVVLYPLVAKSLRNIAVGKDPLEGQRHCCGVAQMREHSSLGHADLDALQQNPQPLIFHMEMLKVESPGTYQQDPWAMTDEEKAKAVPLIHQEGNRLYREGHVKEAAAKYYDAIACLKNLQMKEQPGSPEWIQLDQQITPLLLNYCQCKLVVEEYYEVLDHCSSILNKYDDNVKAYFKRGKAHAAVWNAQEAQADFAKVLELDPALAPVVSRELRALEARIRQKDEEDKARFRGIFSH
UniProt Q13685, sequence (Q13685 whole entry, looked up): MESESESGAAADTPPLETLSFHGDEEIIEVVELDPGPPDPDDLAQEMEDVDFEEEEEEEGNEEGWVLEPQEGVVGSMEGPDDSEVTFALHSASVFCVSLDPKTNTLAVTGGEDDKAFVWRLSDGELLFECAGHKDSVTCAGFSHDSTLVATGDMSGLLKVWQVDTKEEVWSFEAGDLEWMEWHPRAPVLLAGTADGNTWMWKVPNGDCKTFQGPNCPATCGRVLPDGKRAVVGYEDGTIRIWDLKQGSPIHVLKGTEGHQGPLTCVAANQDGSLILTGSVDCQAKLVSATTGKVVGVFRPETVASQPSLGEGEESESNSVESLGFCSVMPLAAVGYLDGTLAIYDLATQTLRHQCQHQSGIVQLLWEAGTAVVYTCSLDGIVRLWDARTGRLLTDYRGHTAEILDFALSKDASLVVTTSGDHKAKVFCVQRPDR
UniProt Q99943, sequence (Q99943 whole entry, looked up): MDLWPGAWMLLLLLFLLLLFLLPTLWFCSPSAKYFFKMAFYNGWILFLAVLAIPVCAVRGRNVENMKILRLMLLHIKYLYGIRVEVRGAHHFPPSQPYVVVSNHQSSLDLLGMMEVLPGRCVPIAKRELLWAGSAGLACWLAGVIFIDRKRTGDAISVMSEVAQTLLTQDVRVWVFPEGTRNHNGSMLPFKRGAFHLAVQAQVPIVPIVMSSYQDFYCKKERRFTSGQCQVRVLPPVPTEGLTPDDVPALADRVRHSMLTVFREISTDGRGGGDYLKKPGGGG

Row | Target | log2 fold change [1] | log2 fold change (volasertib) | log2 fold change [2] | log2 fold change (epoxomicin) | log2 fold change [3] | log2 fold change [4] | log2 fold change [5] | log2 fold change (rosiglitazone) | log2 fold change [6] | log2 fold change [7]
1 | ARFGAP1 (UniProt Q8N6T3) | -0.182 | -0.545 (active) | 0.056 | 0.026 | -0.042 | 0.008 | 0.036 | -0.003 | -0.016 | 0.068
2 | ARFRP1 (UniProt Q13795) | -0.038 | -0.05 | 0.048 | 0.037 | 0.026 | -0.23 | 0.012 | -0.021 | -0.021 | 0.071
3 | ATP1A1 (UniProt P05023) | 0.058 | 0.059 | -0.029 | -0.025 | 0.021 | -0.026 | -0.009 | -0.004 | -0.053 | 0.26 (active)
4 | ACTR1B (UniProt P42025) | 0.081 | 0.048 | 0.01 | -0.008 | -0.014 | -0.581 (active) | 0.021 | -0.033 | -0.089 | 0.306
5 | ACAP2 (UniProt Q15057) | -0.034 | -0.192 | 0.066 | -0.002 | -0.007 | -0.015 | 0.065 | 0.023 | -0.004 | 0.063
6 | ACP1 isoform 2 (UniProt P24666) | 0.034 | 0.055 | 0.063 | 0.012 | -0.1 | -0.083 | 0.05 | 0.027 | 0.014 | -0.07
7 | ACADM isoform 2 (UniProt P11310) | -0.045 | -0.03 | -0.015 | 0.015 | 0.014 | -0.042 | -0.024 | 0.008 | -0.078 | -0.011
8 | ACO2 (UniProt Q99798) | 0.043 | 0.037 | 0.022 | 0.046 | -0.011 | -0.115 | 0.055 | -0.023 | -0.118 | -0.344 (active)
9 | ARL6IP6 (UniProt Q8N6S5) | 0.154 | -0.007 | -0.043 | -0.086 | -0.074 | 0.004 | 0.004 | 0.005 | 0.029 | 0.01
10 | BCCIP isoform 2 (UniProt Q9P287) | -0.037 | -0.038 | 0.044 | 0.019 | 0.023 | 0.022 | 0.026 | 0.021 | -0.042 | -0.028
11 | BRAF (UniProt P15056) | 0 | -0.097 | 0.043 | 0.04 | 0.008 | 0.029 | 0.036 | 0.034 | -0.039 | -0.07
12 | ATAD1 (UniProt Q8NBU5) | -0.008 | -0.127 | 0.056 | 0.065 | -0.013 | -0.027 | 0.064 | 0.021 | -0.033 | -0.046
13 | AGPS (UniProt O00116) | -0.005 | -0.021 | 0.002 | 0.031 | 0.018 | -0.102 | 0.039 | 0.055 | -0.09 | -0.212 (active)
14 | BRAP (UniProt Q7Z569) | -0.092 | -0.23 | 0.033 | -0.093 | -0.02 | 0.086 | 0.02 | 0.02 | 0.06 | -0.158
15 | ABCB6 (UniProt Q9NP58) | -0.131 | -0.051 | 0.001 | -0.009 | 0 | -0.019 | 0.061 | 0.027 | -0.053 | -0.123
16 | ALDH9A1 (UniProt P49189) | -0.035 | 0.009 | 0.111 | -0.011 | 0.095 | -0.005 | 0 | -0.062 | -0.015 | 0.016
17 | AAMP (UniProt Q13685) | 0.072 | 0.051 | -0.016 | -0.017 | 0.023 | -0.016 | 0.011 | 0.001 | -0.004 | 0.054
18 | ANAPC2 (UniProt Q9UJX6) | -0.071 | -0.338 (active) | 0.023 | -0.031 | -0.027 | -0.018 | 0.004 | 0.191 | 0.03 | -0.001
19 | APOB (UniProt P04114) | -0.235 | -0.104 | -0.227 | -0.056 | 0.004 | 0.048 | 0.014 | 0.02 | 0.116 | -0.354
20 | ANP32E (UniProt Q9BTT0) | -0.132 | -0.499 (active) | 0.04 | 0.054 | -0.085 | -0.128 | -0.051 | -0.025 | -0.058 | -0.147
21 | BST2 (UniProt Q10589) | 0.091 | 0.206 | -0.062 | -0.025 | -0.003 | 0.045 | -0.008 | -0.055 | 0 | 0.223 (active)
22 | AIP (UniProt O00170) | -0.115 | -0.372 (active) | 0.054 | 0.172 | -0.006 | -0.051 | 0.057 | 0.053 | -0.085 | -0.047
23 | BMP2K (UniProt Q9NSY1) | 0.13 | 0.115 | -0.02 | -0.053 | 0.269 | 0.023 | -0.058 | -0.044 | 0.008 | 0.656 (active)
24 | AP2A2 isoform 2 (UniProt O94973) | 0.026 | -0.021 | 0 | 0.048 | 0.01 | -0.012 | 0 | 0.012 | 0.008 | 0.089
25 | ATXN3 isoform 1 (UniProt P54252) | -0.371 | -0.401 (active) | 0.099 |  | 0.011 | -0.016 | -0.083 | -0.039 |  | -0.015
26 | AFG1L (UniProt Q8WV93) | 0.047 | -0.223 | 0.207 | 0.035 | 0.017 |  | 0.063 | 0.021 | -0.122 | 
27 | AGAP3 isoform 4 (UniProt Q96P47) | 0.154 | -0.038 | 0.105 | 0.034 | 0.019 |  |  | 0.162 |  | 
28 | AGPAT1 (UniProt Q99943) | -0.032 | -0.243 (active) | 0.015 | -0.056 | -0.007 | -0.006 | 0.032 | -0.011 | -0.102 | 0.315 (active)
29 | ACOX3 (UniProt O15254) | -0.346 | 0.028 | -0.069 | -0.113 | 0.011 |  | -0.129 | 0.044 |  | 
30 | ACSL3 (UniProt O95573) | -0.062 | -0.23 (active) | 0.022 | 0.048 | -0.049 | -0.042 | 0.024 | 0.642 (active) | -0.036 | -0.1
